Assay results: PubChem BioAssay (NCI)
The panel holds about 79,000 compounds, 15% with a hit somewhere; the sample as a whole holds those more often. Activity calls are given as the source filed them. No stated cut-off is given here; in the data, active means growth inhibition above about 70%; inactive means the rest.

Assays:
[1] = NCI Yeast Anticancer Drug Screen. Data for the rad52 strain (AID 147);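 further: 0% = growth of vehicle-treated control cultures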; conditions: S. cerevisiae rad52 mutant growth inhibition, active compounds read high
Procedure, shortened: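 Compounds are applied to a genetically defined yeast strain lacking normal DNA damage repair, and inhibition of growth is expressed relative to cultures given vehicle only.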

[2] = NCI Yeast Anticancer Drug Screen. Data for the wt1 strain (AID 149);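 further: 0% = growth of vehicle-treated wt1 cultures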; conditions: S. cerevisiae wt1 strain (SPY 50644) growth inhibition, active compounds read high
Procedure, shortened: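 Each compound is tested on wt1 yeast and the loss of growth versus vehicle gives the inhibition value.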

[3] = NCI Yeast Anticancer Drug Screen. Data for the rad50EPP+ strain (AID 151);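 further: 0% = growth of vehicle-treated control cultures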; conditions: S. cerevisiae rad50 mutant strain, active compounds read high
Procedure, shortened: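 Compounds were applied to the rad50EPP+ yeast strain, which bears a defined DNA repair alteration, and growth inhibition was determined relative to vehicle-treated cultures.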

[4] = NCI Yeast Anticancer Drug Screen. Data for the mgt1 strain (AID 153); conditions: S. cerevisiae mgt1 mutant growth inhibition, active compounds read high
Procedure, shortened: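 Strain: mgt1 yeast, one of a set carrying defined DNA damage repair or cell cycle control alterations. Compound-treated growth compared with vehicle.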

[5] = NCI Yeast Anticancer Drug Screen. Data for the rad50 strain (AID 155);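 further: 0% = growth of vehicle-only cultures of the same strain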; conditions: S. cerevisiae rad50 strain growth inhibition, active compounds read high
Procedure, shortened: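 Vehicle-treated cultures provide the reference for the growth inhibition reported for compound-exposed, repair-deficient yeast.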

[6] = NCI Yeast Anticancer Drug Screen. Data for the mec2-1 strain (AID 157); conditions: S. cerevisiae mec2-1 strain, active compounds read high
Procedure, shortened: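 Strain: mec2-1 (DNA repair/cell cycle alteration). Compound exposure, then growth measured; inhibition expressed relative to vehicle.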

[7] = NCI Yeast Anticancer Drug Screen. Data for the rad14 strain (AID 159);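 further: 0% = growth of vehicle-treated control cultures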; conditions: S. cerevisiae rad14 strain growth inhibition, active compounds read high
Procedure, shortened: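 Inhibition of growth is reported for a repair-deficient yeast mutant following compound treatment, calculated relative to cultures that received vehicle.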

[8] = NCI Yeast Anticancer Drug Screen. Data for the sgs1 mgt1 strain (AID 161);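 further: 0% = growth of cultures given vehicle only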; conditions: S. cerevisiae sgs1 mgt1 strain, active compounds read high
Procedure, shortened: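 Mutant yeast exposed to compound; growth scored against vehicle-only wells.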

[9] = NCI Yeast Anticancer Drug Screen. Data for the CLN2oe strain (AID 163);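 further: 0% = growth of vehicle-only control cultures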; conditions: S. cerevisiae CLN2oe strain, active compounds read high
Procedure, shortened: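 Growth of a genetically modified yeast strain is measured after compound exposure and compared with cultures given vehicle alone.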

[10] = NCI Yeast Anticancer Drug Screen. Data for the cln2 rad14 strain (AID 165);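 further: 0% = growth equal to vehicle treated cultures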; conditions: S. cerevisiae cln2 rad14 strain, active compounds read high
Procedure, shortened: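 Compounds are applied to the cln2 rad14 yeast strain, and growth is then compared with that of vehicle-treated cultures to give inhibition.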

[11] = NCI Yeast Anticancer Drug Screen. Data for the bub3 strain (AID 167); conditions: S. cerevisiae bub3 mutant strain, active compounds read high
Procedure, shortened: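 Mutant yeast screening strain plus compound; vehicle-treated cultures serve as the 0% inhibition reference.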

[12] = NCI Yeast Anticancer Drug Screen. Data for the wt2 strain (AID 169); conditions: S. cerevisiae wt2 strain growth inhibition, active compounds read high
Procedure, shortened: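 This strain belongs to a panel of yeast strains with defined genetic alterations in DNA damage repair or cell cycle control. Compounds are applied, and growth inhibition is measured against vehicle-treated cultures.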

[13] = NCI Yeast Anticancer Drug Screen. Data for the mlh1 strain (AID 171);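 further: 0% = growth of vehicle-treated control cultures of the same strain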; conditions: S. cerevisiae mlh1 strain growth inhibition, active compounds read high
Procedure, shortened: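 Growth of the mutant yeast strain after compound exposure, expressed as inhibition relative to vehicle-only controls.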

[14] = NCI Yeast Anticancer Drug Screen. Data for the sgs1 strain (AID 173);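 further: 0% = growth of vehicle-only control cultures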; conditions: S. cerevisiae sgs1 mutant, active compounds read high
Procedure, shortened: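 Growth of a yeast strain bearing a defined genetic alteration is measured after compound treatment. Inhibition is expressed relative to vehicle-only controls.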

[15] = NCI Yeast Anticancer Drug Screen. Data for the mlh1 rad18 strain (AID 175); conditions: S. cerevisiae mlh1 rad18 strain growth inhibition, active compounds read high
Procedure, shortened: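 Read-out is yeast growth inhibition, calculated against vehicle-only controls. The compound was applied to a strain engineered with DNA damage repair alterations.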

[16] = NCI Yeast Anticancer Drug Screen. Data for the rad18 strain (AID 177); conditions: S. cerevisiae rad18 mutant growth inhibition, active compounds read high
Procedure, shortened: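 Growth of the mutant yeast strain after compound exposure, normalised to vehicle-only cultures.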

[17] = at 5.0 µM (retest, dose inferred, filed as 0.5)
[18] = at 50.0 µM (retest, dose inferred, filed as 5.0)

Measured: growth inhibition

CC(C)=CCC/C(C)=C/CN1C(=O)C=CC1=O
inactive: [1]; at 1.2 µM 9% | [1]; at 3.7 µM 36% | [2]; at 1.2 µM 2% | [2]; at 3.7 µM 29% | [3]; at 1.2 µM 57% | [4]; at 1.2 µM -3% | [4]; at 3.7 µM 18% | [5]; at 1.2 µM 7% | [5]; at 3.7 µM 42% | [5]; [17] 13% | [6]; at 1.2 µM -3% | [6]; at 3.7 µM 17% | [6]; [17] -16% | [7]; at 1.2 µM 14% | [7]; at 3.7 µM 53% | [8]; [17] 36% | [9]; at 1.2 µM -13% | [9]; at 3.7 µM 5% | [10]; [17] -29% | [11]; at 1.2 µM 10% | [11]; at 3.7 µM 37% | [11]; [17] -24% | [12]; at 1.2 µM 24% | [13]; at 1.2 µM -8% | [13]; at 3.7 µM 15% | [14]; at 1.2 µM 20% | [14]; at 3.7 µM 48% | [15]; [17] 69% | [16]; at 1.2 µM 4% | [16]; at 3.7 µM 32%
active: [1]; at 11.0 µM 99% | [1]; at 33.0 µM 99% | [1]; at 100.0 µM 99% | [2]; at 11.0 µM 100% | [2]; at 33.0 µM 100% | [2]; at 100.0 µM 99% | [3]; at 3.7 µM 86% | [3]; at 11.0 µM 99% | [3]; at 33.0 µM 99% | [3]; at 100.0 µM 99% | [4]; at 11.0 µM 100% | [4]; at 33.0 µM 100% | [4]; at 100.0 µM 100% | [5]; at 11.0 µM 99% | [5]; at 33.0 µM 99% | [5]; [18] 98% | [5]; at 50.0 µM 99.7% | [5]; at 100.0 µM 99% | [6]; at 11.0 µM 99% | [6]; at 33.0 µM 100% | [6]; [18] 99% | [6]; at 50.0 µM 99.7% | [6]; at 100.0 µM 100% | [7]; at 11.0 µM 100% | [7]; at 33.0 µM 100% | [7]; at 100.0 µM 100% | [8]; [18] 99% | [8]; at 50.0 µM 99.5% | [9]; at 11.0 µM 81% | [9]; at 33.0 µM 99% | [9]; at 100.0 µM 99% | [10]; [18] 99% | [10]; at 50.0 µM 99.3% | [11]; at 11.0 µM 99% | [11]; at 33.0 µM 99% | [11]; [18] 99% | [11]; at 50.0 µM 99.4% | [11]; at 100.0 µM 99% | [12]; at 3.7 µM 76% | [12]; at 11.0 µM 100% | [12]; at 33.0 µM 99% | [12]; at 100.0 µM 99% | [13]; at 11.0 µM 98% | [13]; at 33.0 µM 99% | [13]; at 100.0 µM 99% | [14]; at 11.0 µM 99% | [14]; at 33.0 µM 100% | [14]; at 100.0 µM 99% | [15]; [18] 98% | [15]; at 50.0 µM 99.3% | [16]; at 11.0 µM 99% | [16]; at 33.0 µM 99% | [16]; at 100.0 µM 99%

CCCCCCCCCCCCCCCCCCNC(=S)/N=C/c1c(O)c2ccccc2[nH]c1=O
active: [8]; at 50.0 µM 86.5% | [11]; at 50.0 µM 72.3%
inactive: [1]; at 1.2 µM 7% | [1]; at 3.7 µM 4% | [1]; at 11.0 µM 16% | [1]; at 33.0 µM 11% | [1]; at 100.0 µM 12% | [2]; at 1.2 µM -32% | [2]; at 3.7 µM -6% | [2]; at 11.0 µM -3% | [2]; at 33.0 µM -3% | [2]; at 100.0 µM -3% | [3]; at 1.2 µM 1% | [3]; at 3.7 µM 3% | [3]; at 11.0 µM 12% | [3]; at 33.0 µM 29% | [3]; at 100.0 µM 40% | [4]; at 1.2 µM 1% | [4]; at 3.7 µM 4% | [4]; at 11.0 µM 2% | [4]; at 33.0 µM 1% | [4]; at 100.0 µM 0% | [5]; at 1.2 µM -1% | [5]; at 3.7 µM 0% | [5]; [17] -12% | [5]; at 11.0 µM 1% | [5]; at 33.0 µM 1% | [5]; [18] 61% | [5]; at 50.0 µM 63% | [5]; at 100.0 µM -1% | [6]; at 1.2 µM 0% | [6]; at 3.7 µM 2% | [6]; [17] -5% | [6]; at 11.0 µM -3% | [6]; at 33.0 µM 2% | [6]; [18] 27% | [6]; at 50.0 µM 6.6% | [6]; at 100.0 µM -1% | [7]; at 1.2 µM 1% | [7]; at 3.7 µM 1% | [7]; at 11.0 µM 0% | [7]; at 33.0 µM 4% | [7]; at 100.0 µM 4% | [8]; [17] 4% | [8]; [18] 26% | [9]; at 1.2 µM -4% | [9]; at 3.7 µM -3% | [9]; at 11.0 µM 2% | [9]; at 33.0 µM -7% | [9]; at 100.0 µM 3% | [10]; [17] -7% | [10]; [18] 16% | [10]; at 50.0 µM -24% | [11]; at 1.2 µM -4% | [11]; at 3.7 µM -4% | [11]; [17] -25% | [11]; at 11.0 µM -2% | [11]; at 33.0 µM -5% | [11]; [18] 69% | [11]; at 100.0 µM 26% | [12]; at 1.2 µM -3% | [12]; at 3.7 µM -1% | [12]; at 11.0 µM -2% | [12]; at 33.0 µM 4% | [12]; at 100.0 µM 20% | [13]; at 1.2 µM 0% | [13]; at 3.7 µM -2% | [13]; at 11.0 µM -3% | [13]; at 33.0 µM -4% | [13]; at 100.0 µM -4% | [14]; at 1.2 µM 0% | [14]; at 3.7 µM 3% | [14]; at 11.0 µM 6% | [14]; at 33.0 µM 11% | [14]; at 100.0 µM 23% | [15]; [17] 9% | [15]; [18] 28% | [15]; at 50.0 µM 58.4% | [16]; at 1.2 µM 2% | [16]; at 3.7 µM 4% | [16]; at 11.0 µM 6% | [16]; at 33.0 µM 22% | [16]; at 100.0 µM 25%
